# Measurements taken from PubChem BioAssay.
# Values without a mark were called inactive. No rule for the calls is given here.
# Target: Pantothenate synthetase (Mycobacterium tuberculosis (strain ATCC 25618 / H37Rv)) (UniProt P9WIL5)
# Experiment: Recombinant Mtb pantothenate synthetase (PanC) inhibitors, coupled enzyme, confirmatory (AID 375);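 also: 0% = full reaction with vehicle and 100% = no enzyme background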
# Settings: coupled enzyme assay; at 10 µM, active compounds read high
# Chain of Pantothenate synthetase (Mycobacterium tuberculosis (strain ATCC 25618 / H37Rv)) (P9WIL5 whole entry, looked up): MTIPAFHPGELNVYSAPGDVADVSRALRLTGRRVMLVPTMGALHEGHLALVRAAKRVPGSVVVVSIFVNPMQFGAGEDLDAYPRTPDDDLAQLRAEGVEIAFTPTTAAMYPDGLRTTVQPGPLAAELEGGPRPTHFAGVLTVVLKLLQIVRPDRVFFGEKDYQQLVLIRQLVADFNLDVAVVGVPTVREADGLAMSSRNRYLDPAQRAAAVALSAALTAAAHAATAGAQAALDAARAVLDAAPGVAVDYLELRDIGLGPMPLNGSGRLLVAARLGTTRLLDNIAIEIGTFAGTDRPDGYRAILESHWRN
row,Compound,inhibition [%]
1,O=C(NCC1CCCO1)c1cccc(N2CCCC2=O)c1 (stereo not drawn),0
2,CNC(=O)c1nnn(Cc2ccccc2)c1NC(C)=O,2
3,O=C(CCN1C(=O)COc2ccccc21)NCCCN1CCN(c2ccccc2F)CC1,0
4,CCN(CC)C(=O)C1CCC(CNS(=O)(=O)c2cccc3cccnc23)CC1 (stereo not drawn),0
5,COC(=O)C1=C(C)N(Cc2ccco2)C(=O)C1,0
6,c1ccc(-c2cc(N3CCCCC3)ncn2)cc1,0
7,O=C(NCc1cccnc1)c1ccccn1,0
8,COc1cc(C(=O)Nc2cccc(-c3nncn3C)c2)cc(OC)c1OC,0
9,CCOc1ccc(-c2c(C#N)c(N)nc3c2c(=O)n(C)c(=O)n3C)cc1OC,6
10,CC[C@H]1CN2CCc3cc(OC)c(OC)cc3[C@@H]2C[C@@H]1C[C@H]1NCCc2cc(OC)c(OC)cc21,0
11,COc1ccc(-c2nc(C)sc2CC(=O)O)cc1,4
12,N#Cc1c(N)c(C(=O)c2ccccc2)n2c1CCCC2,6
13,COC(=O)CC1SC(=O)NC1=O (stereo not drawn),0
14,Cc1nc2oc3c(NCc4ccccn4)ncnc3c2c2c1COC(C)(C)C2,0
15,CCCSc1nc2c(c(=O)[nH]c(=O)n2C)n1CCc1ccccc1,5
16,COc1cc(-n2nc(C)c3c2OC(N)=C(C#N)C3c2ccccc2)c(Cl)c(Br)c1O (stereo not drawn),9
17,CSCSC1=C(C#N)C(c2ccc(Cl)cc2)C(C(C)=O)=C(C)N1 (stereo not drawn),0
18,O=C(NCc1ccc2c(c1)OCO2)c1ccc(NS(=O)(=O)c2ccc3c(c2)OCCO3)cc1,0
